# Only a selection was taken, and hits are over-represented in it overall.
# BJeLR viability: lowers viability of BJeLR cells | viability loss activity score, % (no concentration beside the values) | 30,000 tested, 0.64% active | BJeLR fibroblasts viability, CellTiterGlo ATP luminescence, 48 h; HRASV12, hTERT and SV40 LT/ST transformed | AID 2275; in the data active = viability loss activity score above about 50%;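 also: higher score means fewer live cells and less ATP luminescence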
# Shh pathway inh: blocks Sonic Hedgehog signaling; Shh-LIGHT2 Gli-luciferase reporter, 30 h; inhibition, % (no concentration beside the values); 22,000 tested, 2.1% active; AID 2313;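 active = mean inhibition across valid replicates above about 65%, limit read from the data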;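 also: pathway switched on by Shh-conditioned medium diluted 1 in 25 in low serum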
# The depositor's hits bear a star; ? = inconclusive; · = not tested or not shown; ! = a repeat was not active.
SMILES,BJeLR viability,Shh pathway inh
CCN1C[C@]2(C)CC[C@H](OC)[C@@]34C2[C@H](O)C([C@@H]13)[C@@]1(OC)C[C@H](OC)[C@H]2C[C@@H]4[C@@H]1[C@H]2O,3,-12
CCCc1nc(-c2ccccn2)nc(OC(=O)N(C)C)c1Cc1c(F)cccc1Cl,-4,·
CC[C@@]1(O)C(=O)OCc2c1cc1n(c2=O)Cc2cc3c(O)cccc3nc2-1,107*,68*
NC1=C(C(=O)OCc2ccccc2)C2(C(=O)Nc3ccc(Br)cc32)C2=C(O1)C(=O)CCC2 (configuration not stated),-3,-16
C=C(CO)C(=O)O[C@H]1CC(=C)[C@@H]2C[C@H](O)C(=C)[C@@H]2[C@H]2OC(=O)C(=C)[C@@H]21,7,90*
COc1ccc(CC2C(=O)OCC2Cc2ccc3c(c2)OCO3)cc1OC (configuration not stated),-4,12
OC[C@H]1O[C@@H](Oc2ccc(/C=C/c3cc(O)cc(O)c3)cc2O)[C@H](O)[C@@H](O)[C@@H]1O,·,-18
COC1=CC(=O)O[C@@H](CCc2ccccc2)C1,2,-21
Brc1cccc(CN2CCN(Cc3cccc(Br)c3)CC2)c1,9,·
COCc1cc(OC(=O)N(C)C)nc(COc2ccc(Cl)cc2)n1,4,·
C=CC1C[N+]2([O-])CCC1CC2C(O)c1ccnc2ccccc12 (configuration not stated),·,-13
COC1CC(OC2CCC3(C)C(CCC4C3CCC3(C)C(C5=CC(=O)OC5)C(OC(C)=O)CC43O)C2)OC(C)C1OC1OC(COC2OC(CO)C(O)C(O)C2O)C(O)C(O)C1O (configuration not stated),96*,3
CCOC(=O)C1=C(N)Oc2c(c(=O)oc3ccccc23)C12C(=O)N(CC(=O)OC)c1ccccc12 (configuration not stated),-4,-9
CCc1ccc(NC2=NCCS2)cc1,7,·
Cc1ccc2[nH]cc(CC(C)N)c2c1 (configuration not stated),5,·
COc1ccc2c(c1OC)C(=O)O[C@H]2[C@@H]1c2cc3c(cc2CCN1C)OCO3,1,-39
NCCC1COc2ccccc2O1 (configuration not stated),-2,·
COc1cccc(OC)c1C1=NCC(=O)Nc2c1oc1ccc(Br)cc21,55*,·
CCN1C[C@]2(COC)[C@H](O)C[C@H](OC)[C@@]34[C@@H]5C[C@]6(O)[C@H](OC(=O)c7ccccc7)[C@@H]5[C@@](OC(C)=O)(C([C@H](OC)[C@H]23)[C@@H]14)[C@@H](O)[C@@H]6OC,-4,22
C[C@@H]1CC([C@H](O)CC2CC(=O)NC(=O)C2)C(=O)[C@@H](C)C1 (some centres not stated),87*,68*
C[C@@H]1Cc2c(Cl)cc(C(=O)N[C@@H](Cc3ccccc3)C(=O)O)c(O)c2C(=O)O1,·,78*
CC(=O)OC[C@]12C[C@H](O)C(C)=C[C@H]1O[C@@H]1[C@H](O)[C@@H](OC(C)=O)[C@@]2(C)[C@]12CO2,119*,96*
CNc1ccccc1C(=O)O,-7,2
O=C(O)c1[nH]c2ccc(Cl)cc2c1CC(=O)N1CCC2(CC1)OCCO2,2,·
CC(C)(C)c1cc(C=C(C#N)C#N)cc(Br)c1O,8,88*
SMILES,BJeLR viability,Shh pathway inh
CN1Cc2c(ccc3c2OCO3)C2C(O)Cc3cc4c(cc3C21)OCO4 (configuration not stated),72*,82*
Cc1ccc(-c2nc(Cn3cc(C=C4C(=O)N(C)C(=O)N(C)C4=O)c4ccccc43)no2)cc1,-2,·
O=C(c1ccc2nc(N3CCCCC3)sc2c1)N1CCC2(CC1)OCCO2,6,·
C/C=C\C(=O)O[C@@H]1C[C@H]2O[C@@H]3C=C(C)C(=O)C[C@]3(C)[C@]1(C)[C@]21CO1,101*,65*
CN1CCc2nc(SCc3cccc(Cl)c3)c(C#N)cc2C1,1,·
CCC(C)N=Cc1c(O)[nH]c(=O)[nH]c1=O (configuration not stated),-2,·
CC(=O)OC[C@]12CCC(C)=C[C@H]1O[C@@H]1[C@H](O)[C@@H](OC(C)=O)[C@@]2(C)[C@]12CO2,122*,109*
C=C(CO)C(=O)O[C@H]1C/C(C)=C\CC/C(CO)=C\[C@H]2OC(=O)C(=C)[C@H]12,4,7
CN[C@@H]1C[C@@]2(C)O[C@@H]([C@@H]1OC)n1c3ccccc3c3c4c(c5c6ccccc6n2c5c31)C(=O)NC4,127*,103*
CC(C)N(C(=O)SCC(Cl)=C(Cl)Cl)C(C)C,11,-6
C[C@]12CC[C@H](O)C[C@H]1CCC1C2CC[C@]2(C)[C@@H](C3=CC(=O)OC3)[C@@H](O)C[C@]12O (some centres not stated),30,-47
O=C1C=C2C=C[C@@H]3C[C@@]2(O1)[C@H]1CCCCN31,-2,72*
CCOC(=O)C1=C(CN2CC=C(c3ccccc3)CC2)NC(=O)NC1c1ccc(OC)cc1 (configuration not stated),-3,·
C[C@@H]1C[C@@H]([C@H](O)CC2CC(=O)NC(=O)C2)C(=O)[C@@H](C)C1,61*,50
COc1ccc2c3c([nH]c2c1)C(C)=NCC3,-1,-16
CCC(C)(O)C(=O)O[C@H]1C(=O)O[C@@H]2C[C@H]3C(C)=CC(=O)[C@@H](O)[C@]3(C)[C@H]3[C@@]4(O)OC[C@]32[C@@H]1[C@@H](C)[C@H]4O (some centres not stated),114*,67*
C[C@@H]1O[C@@H](O[C@@H]2C=C3CC[C@@H]4C(CC[C@]5(C)[C@@H](c6ccc(=O)oc6)CC[C@]45O)[C@@]3(C)CC2)[C@H](O)[C@H](O)[C@H]1O (some centres not stated),99*,23
C/C1=C/[C@@H](C)C/C=C/[C@H]2[C@@H]3O[C@]3(C)[C@@H](C)[C@H]3[C@H](Cc4c[nH]c5ccccc45)NC(=O)[C@]32C(=O)/C=C\C(=O)[C@@H]1O,·,102*
O=[P+](c1ccccc1)c1ccccc1,-9,·
CCCCc1nc2ccccc2c(=O)n1-c1ccc(C)cc1,-1,·
CC(C)(C)c1nc2ccccc2c(=O)n1-c1ccc(F)cc1F,7,1
Cc1ccccc1CN1CCN(C(C)C)CC1,-3,·
CC1=NCCc2c1[nH]c1cc(O)ccc21,-5,80*!
OC[C@H]1O[C@@H](n2cnc3cc(Cl)c(Cl)cc32)C(O)[C@H]1O (some centres not stated),-4,39
Cn1cnc(-n2oo2)c1C#N,-1,-38
SMILES,BJeLR viability,Shh pathway inh
CCCC12CNCC(C)(CNC1)C2=O,-1,·
N#CC1(P(=S)(c2ccccc2)c2ccccc2)CCCC1,-1,·
CCN(CC)CCc1c(C)c2ccc(O)cc2oc1=O,-1,·
COc1cc2c(c(OC)c1OC)-c1cc3c(cc1[C@H](OC(C)=O)[C@H]1COC(=O)[C@@H]1C2)OCO3,60*,83*
N#Cc1c(/N=C/c2cc(Br)ccc2O)sc2c1C1CCN2CC1,-2,·
C[CH2][Hg][S]c1ccccc1C(=O)O,142*,?
Cc1[nH]c2ccccc2c1CCNCC(C)(C)C,-7,·
